This is an account of results in PubChem BioAssay.

Assay [1] can be described thus: binders of probe aFSTL3 on microarray, primary screen, stem cell growth factor project, biochemical, small-molecule microarray, fluorescence 635/667 (AID 1064).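 Note: measures binding of the biotinylated anti-FSTL3 antibody to printed compounds.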 Particulars: higher = more signal.
The nature of assay [2]: binders from COS7 lysate, DM2A8 probe, primary screen, torsin A project, cell lysate, small-molecule microarray, fluorescence 635/667 (AID 1065). The conditions noted are these: higher = more signal, COS7 lysate expressing mutant human TOR1A.
The nature of assay [3]: binders of probe aFGF2 on microarray, primary screen, stem cell growth factor project, biochemical, small-molecule microarray, fluorescence 635/667 (AID 1067).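 Note: measures binding of biotinylated aFGF2 protein to printed compounds on slides; z-score merges feature fluorescence and signal-to-noise across triplicate slides.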 The conditions noted are these: higher = more signal.
A short description of assay [4]: binders of probe aFGF10 on microarray, primary screen, stem cell growth factor project, biochemical, small-molecule microarray, fluorescence 635/667 (AID 1071).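 Note: score merges 667 nm spot intensity and signal to noise from triplicate slides.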 The conditions noted are these: higher = more signal.
Assay [5] deals with Neurogenic locus notch homolog protein 2 (Homo sapiens) (UniProt Q04721). Briefly: Notch2 binders on small-molecule microarrays, primary screen, biochemical, small-molecule microarray, 635 nm fluorescence, stem cell growth factors (AID 1073). The conditions noted are these: Notch2 binding, higher = more signal.
Assay [6] has as its target Pro-neuregulin-1, membrane-bound isoform (Homo sapiens) (UniProt Q02297). In words: NRG1 binders on small-molecule microarrays, primary screen, psychiatric disease protein project, biochemical, small-molecule microarray, fluorescence 635/667 (AID 1075).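 Note: score combines 667 nm spot fluorescence with signal to noise.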 Particulars: NRG1 binding, 635 nm fluorescence, higher = more signal.
In assay [7] the test system is Neuregulin-1 EGF-like domain. Briefly: binders of neuregulin-1 EGF-like domain, primary screen, biochemical, small-molecule microarray, 635 nm fluorescence (AID 1081).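 Note: binding of the protein to compounds printed on small-molecule microarray slides.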 The conditions noted are these: small-molecule microarray binding, higher = more signal.
Assay [8] is described as follows: FRG1 promoter luciferase signal modulators, primary screen, FRG1 inhibition for FSHD, cell-based, C2C12 myotubes, firefly/Renilla luciferase, luminescence (AID 1084). The conditions noted are these: higher = more signal, called active from +8 up or from −8 down.
A short description of assay [9]: binders of probe aFST on microarray, primary screen, stem cell growth factor project, biochemical, small-molecule microarray, fluorescence 635/667 (AID 1086).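 Note: score merges 667 nm fluorescence with signal-to-noise of each printed compound spot.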 Particulars: higher = more signal.
Assay [10] is described as follows: binders of probe aHhip on microarray, primary screen, stem cell growth factor project, biochemical, small-molecule microarray, fluorescence 635/667 (AID 1087).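 Note: score merges spot fluorescence at 667nm with spot signal to noise ratio.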 Particulars: higher = more signal.

SMILES strings stand for the structures. Calls of active or inactive are those of the source.

Chain of Neurogenic locus notch homolog protein 2 (Homo sapiens) (Q04721 whole entry, looked up, canonical isoform): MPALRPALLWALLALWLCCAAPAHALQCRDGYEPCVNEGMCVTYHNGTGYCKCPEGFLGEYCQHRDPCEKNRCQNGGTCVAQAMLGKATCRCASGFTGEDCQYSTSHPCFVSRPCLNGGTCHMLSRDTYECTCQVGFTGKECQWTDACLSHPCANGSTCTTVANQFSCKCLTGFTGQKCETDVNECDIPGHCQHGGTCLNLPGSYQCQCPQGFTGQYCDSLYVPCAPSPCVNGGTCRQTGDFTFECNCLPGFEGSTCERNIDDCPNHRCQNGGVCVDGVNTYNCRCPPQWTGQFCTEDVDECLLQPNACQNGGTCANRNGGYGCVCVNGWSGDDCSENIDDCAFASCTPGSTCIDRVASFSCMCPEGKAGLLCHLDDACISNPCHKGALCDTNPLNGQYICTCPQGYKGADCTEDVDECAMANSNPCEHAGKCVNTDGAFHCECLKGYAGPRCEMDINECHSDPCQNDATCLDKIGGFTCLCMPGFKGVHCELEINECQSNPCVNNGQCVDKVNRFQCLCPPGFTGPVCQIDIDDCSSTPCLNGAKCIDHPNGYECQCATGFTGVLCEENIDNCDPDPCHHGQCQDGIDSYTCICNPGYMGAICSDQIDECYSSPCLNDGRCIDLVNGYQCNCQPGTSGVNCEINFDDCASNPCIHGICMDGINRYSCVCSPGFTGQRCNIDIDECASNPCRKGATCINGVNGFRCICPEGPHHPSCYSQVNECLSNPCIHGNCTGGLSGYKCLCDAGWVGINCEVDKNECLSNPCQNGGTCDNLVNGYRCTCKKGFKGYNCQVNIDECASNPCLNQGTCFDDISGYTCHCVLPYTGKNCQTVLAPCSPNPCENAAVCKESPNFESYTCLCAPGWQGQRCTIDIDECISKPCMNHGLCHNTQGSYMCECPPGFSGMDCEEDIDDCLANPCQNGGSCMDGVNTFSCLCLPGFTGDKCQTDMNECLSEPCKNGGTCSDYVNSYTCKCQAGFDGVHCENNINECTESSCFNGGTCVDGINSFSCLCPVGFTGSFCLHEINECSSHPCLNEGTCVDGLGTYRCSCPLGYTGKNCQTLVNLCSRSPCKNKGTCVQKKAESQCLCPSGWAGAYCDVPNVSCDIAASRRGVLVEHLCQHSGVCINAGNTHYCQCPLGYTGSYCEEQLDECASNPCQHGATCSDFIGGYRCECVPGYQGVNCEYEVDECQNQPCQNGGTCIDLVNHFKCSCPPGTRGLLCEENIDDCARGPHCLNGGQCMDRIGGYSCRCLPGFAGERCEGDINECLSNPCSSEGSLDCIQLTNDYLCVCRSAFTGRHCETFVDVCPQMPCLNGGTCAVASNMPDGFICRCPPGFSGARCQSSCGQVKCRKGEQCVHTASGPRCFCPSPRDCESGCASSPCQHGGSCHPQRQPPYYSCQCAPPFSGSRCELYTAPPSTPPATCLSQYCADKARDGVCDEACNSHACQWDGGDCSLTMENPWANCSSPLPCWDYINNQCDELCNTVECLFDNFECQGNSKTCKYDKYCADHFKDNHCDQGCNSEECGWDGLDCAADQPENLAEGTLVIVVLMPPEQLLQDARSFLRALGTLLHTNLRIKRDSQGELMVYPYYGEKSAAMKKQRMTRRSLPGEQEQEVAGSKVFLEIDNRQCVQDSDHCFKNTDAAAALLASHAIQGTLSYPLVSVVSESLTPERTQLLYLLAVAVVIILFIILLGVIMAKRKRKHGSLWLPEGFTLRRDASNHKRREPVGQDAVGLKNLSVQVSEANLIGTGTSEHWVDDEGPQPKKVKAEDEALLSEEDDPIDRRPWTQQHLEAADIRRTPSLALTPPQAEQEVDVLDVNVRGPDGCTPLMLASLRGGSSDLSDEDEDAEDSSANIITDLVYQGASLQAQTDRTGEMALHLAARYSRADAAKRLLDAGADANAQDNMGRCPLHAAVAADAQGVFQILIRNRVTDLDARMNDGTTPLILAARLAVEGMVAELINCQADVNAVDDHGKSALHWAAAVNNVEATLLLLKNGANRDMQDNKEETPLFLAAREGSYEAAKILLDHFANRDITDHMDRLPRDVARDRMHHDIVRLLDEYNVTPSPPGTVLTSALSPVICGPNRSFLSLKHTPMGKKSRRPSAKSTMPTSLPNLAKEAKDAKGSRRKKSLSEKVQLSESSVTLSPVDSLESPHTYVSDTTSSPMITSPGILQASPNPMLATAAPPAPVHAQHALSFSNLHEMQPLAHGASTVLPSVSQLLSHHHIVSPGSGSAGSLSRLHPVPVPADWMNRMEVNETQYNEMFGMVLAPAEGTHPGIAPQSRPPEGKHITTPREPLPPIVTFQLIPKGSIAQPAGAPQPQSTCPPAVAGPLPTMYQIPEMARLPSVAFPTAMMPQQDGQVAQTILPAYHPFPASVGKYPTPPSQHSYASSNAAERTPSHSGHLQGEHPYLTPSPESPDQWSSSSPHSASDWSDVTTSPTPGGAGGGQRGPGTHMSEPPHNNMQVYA
Chain of Pro-neuregulin-1, membrane-bound isoform (Homo sapiens) (Q02297 whole entry, looked up, the tested form may be a part, canonical isoform): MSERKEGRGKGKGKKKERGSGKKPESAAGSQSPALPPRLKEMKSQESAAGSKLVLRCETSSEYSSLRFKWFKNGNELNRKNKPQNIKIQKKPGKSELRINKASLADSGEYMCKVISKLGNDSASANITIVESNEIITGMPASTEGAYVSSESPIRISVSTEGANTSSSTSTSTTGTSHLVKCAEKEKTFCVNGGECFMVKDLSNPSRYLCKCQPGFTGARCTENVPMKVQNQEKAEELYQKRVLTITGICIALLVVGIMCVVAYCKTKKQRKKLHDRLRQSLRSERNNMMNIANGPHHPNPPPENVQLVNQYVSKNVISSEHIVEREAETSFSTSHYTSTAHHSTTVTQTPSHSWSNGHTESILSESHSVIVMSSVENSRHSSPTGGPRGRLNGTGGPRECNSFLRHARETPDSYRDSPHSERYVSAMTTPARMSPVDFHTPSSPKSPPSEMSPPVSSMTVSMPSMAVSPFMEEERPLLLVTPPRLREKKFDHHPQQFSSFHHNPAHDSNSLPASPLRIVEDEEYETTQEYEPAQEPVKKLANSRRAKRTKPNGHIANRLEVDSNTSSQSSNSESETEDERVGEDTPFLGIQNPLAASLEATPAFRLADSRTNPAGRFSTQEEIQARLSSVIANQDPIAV

As to `COC(=O)[C@@]1(Cc2ccc(OC)cc2)[C@H]2c3cc(C(=O)N4CCCC4)n(CCc4c[nH]c5ccc(O)cc45)c3C[C@H]2CN1C(=O)c1ccccc1`, the composite z-score in [1] was 0.77; in assay [2], 0.0885; in assay [3], 0.155; in assay [4], 0.897; in assay [5] it was 1.7; in assay [6] it was 1.44. In addition, the composite z-score in assay [7] was 1.37; in assay [9] it was 1.46; in assay [10], -0.374. Further, the z-score in [8] was 0.829 (inactive).
`CC1CC/C=C\[C@H]2OC34C=CCN(c5ccc(Cl)cc5)C(=O)[C@H]3N(C(C)CO)C(=O)[C@]4(C)C2C(=O)O1` (stereo not given in full): the composite z-score in assay [1] was 0.0528; in assay [2], -0.591; in assay [3], -0.143; in [4], -0.172; in assay [5], -0.807; in [6], -0.154. Further, the composite z-score in [7] is 0.886; in assay [9] it was -0.732; in [10], -0.0618. The z-score in [8] was 0.242 (inactive).
Consider `COCCOC(=O)N1C(=O)[C@@]2(c3cc(C#CCNC(N)=O)ccc31)[C@H](C(N)=O)[C@H]1C(=O)O[C@H](c3ccccc3)[C@H](c3ccccc3)N1[C@@H]2c1ccccc1OCCO`, for which the composite z-score was -0.0102 in assay [1]; 0.176 in [2]; -0.0381 in assay [3]; 0.43 in assay [4]; 1.23 in assay [5]; 0.667 in [6]. Further, the composite z-score in [7] came to 0.46; in assay [9], 0.931; in assay [10], 0.107. In assay [8], the z-score was 1.94 (inactive).
On to `NC(=O)NCC#Cc1ccc2c(c1)[C@]1(C(=O)N2)[C@H](C(=O)N2CCN(c3ncccn3)CC2)[C@H]2C(=O)O[C@H](c3ccccc3)[C@H](c3ccccc3)N2[C@@H]1c1ccc(O)cc1`, for which the composite z-score is -0.141 in assay [1]; 0.143 in assay [2]; -0.0328 in [3]; 0.861 in assay [4]; 1.17 in [5]; 0.575 in assay [6]. Besides, the composite z-score in assay [7] was determined as 0.664; in assay [9], 1.1; in [10], 0.141. The z-score in assay [8] was 0.234 (inactive).
`COc1cc2c(cc1O)C(C1CC1)N(C)CC2` (stereo not given): the composite z-score in [1] is 0.646; in [2], -0.616; in [3], -0.104; in [4] it was -0.874; in assay [5], -0.531; in assay [6], 0.63. The composite z-score in [7] is -0.197; in [9] it was -0.406; in assay [10] it was -0.0994. The z-score in [8] was 0.0877 (inactive).
Turning to `CC(CO)N1C(=O)[C@@H]2[C@H]3C(=O)OCC=C[C@H]3OC23C=CCN(Cn2nnc4ccccc42)C(=O)[C@@H]13` (stereo not given in full), the composite z-score in assay [1] was 0.12; in assay [2] it was -0.699; in assay [3], -0.207; in assay [4], -0.729; in assay [5], -1; in assay [6], 1.88. Moreover, the composite z-score was 0.694 in assay [7], -0.391 in assay [9] and -0.0994 in assay [10]. For the same compound, the z-score in assay [8] was 0.246 (inactive).
Consider `C#Cc1cc2ccccc2oc1=O`, for which the composite z-score in assay [1] is 0.985; in assay [2] it was -0.109; in assay [3] it was 0.153; in assay [4] it was -0.232; in assay [5], -1.81; in assay [6], 0.785. The composite z-score was 1.29 in assay [7], -0.839 in assay [9] and -0.14 in [10]. Further, the z-score in [8] was 1.35 (inactive).
As to `CC(CO)N1C(=O)[C@]2(C)C3C(=O)OCCC/C=C\[C@H]3OC23C=CCN(c2ccc(Cl)cc2)C(=O)[C@@H]13` (stereo not given in full), the composite z-score in [1] was -0.167; in assay [2], -0.258; in assay [3] it was -0.19; in [4] it was 0.0755; in [5], -0.27; in assay [6] it was -0.639. Besides, the composite z-score in assay [7] is 1.25; in assay [9] it was -0.456; in assay [10], -0.266. The z-score in assay [8] was -0.906 (inactive).
Take `C=CC[C@@]1(C(=O)NCCCOC)N=C(c2ccc(OCCCO)cc2)O[C@@H]1c1ccccc1`: the composite z-score in assay [1] is 0.513; in assay [2], 1.09; in assay [3] it was 0.0679; in [4], -0.562; in [5], -0.0215; in assay [6] it was 1.84. The composite z-score in assay [7] came to 1.15; in assay [9] it was 0.74; in [10], 0.712. Also, the z-score in assay [8] is -1.24 (inactive).
In the case of `CCCC=C(CCC)[C@@H](NC(=O)C(C)(C)C)c1ccc(C(=O)OC)cc1`, the composite z-score in [1] is 0.488; in assay [2], -0.495; in [3], 0.202; in assay [4], 0.0431; in assay [5] it was 1.45; in assay [6], 0.992. Also, the composite z-score in assay [7] is 0.883; in [9], 1.26; in [10], -0.115. Besides, the z-score in assay [8] was -4.15 (inactive).
Consider `COC(=O)[C@@]1(Cc2ccc(OC)cc2)[C@H]2c3cc(C(=O)N(C)C)n(Cc4ccc(C)o4)c3C[C@H]2CN1C(=O)c1ccccc1`, for which the composite z-score was 0.429 in assay [1]; -0.342 in [2]; 0.0807 in assay [3]; 0.423 in assay [4]; 1.61 in assay [5]; 1.85 in [6]. Also, the composite z-score in assay [7] came to 1.24; in [9], 1.16; in assay [10] it was 1.48. The z-score in assay [8] was -0.472 (inactive).
With `COCCOC(=O)N1C(=O)[C@@]2(c3cc(C#CCCO)ccc31)[C@H](c1ccc(OCCO)cc1)N1[C@H](c3ccccc3)[C@H](c3ccccc3)OC(=O)[C@H]1[C@@H]2C(=O)Nc1nc2ccccc2s1`, the composite z-score in assay [1] is 0.878; in assay [2], 0.68; in assay [3], 0.0943; in [4] it was 0.575; in [5] it was 0.586; in assay [6] it was 0.222. The composite z-score in assay [7] was found to be 1.1; in [9], 1.24; in assay [10], 0.547. Besides, the z-score in assay [8] was 2.92 (inactive).
